Measured values taken from PubChem BioAssay (NCATS).
Several values for one entry are separate records, joined by “and”; a condition that tells them apart may be missing. Identical values can stand only once. A structure can be active in one record and inactive in another. Activity calls are given as the source filed them. No rule for the calls is given here.

Settings: Ebola virus entry assay, reporter ratio channel; AC50: Channel type: primary unless noted; outcome: Channel type: primary unless noted

Compound | AC50 | outcome
Fc1ccc(C(OCCN2CCN(CCCc3ccccc3)CC2)c2ccc(F)cc2)cc1 | 2.82 µM (active) | –
C=C(C)[C@H]1Cc2c(ccc3c2O[C@@H]2COc4cc(OC)c(OC)cc4[C@@H]2C3=O)O1 | 8.91 µM (active) | –
COC(=O)Nc1nc2ccc(C(=O)C3CC3)cc2[nH]1 | 7.94 µM (active) | –
COc1cc2c(N3CCN(C(=O)Nc4ccc(OC(C)C)cc4)CC3)ncnc2cc1OCCCN1CCCCC1 | 10 µM (active) | –
CN1CC[C@H](c2c(O)cc(O)c3c(=O)cc(-c4ccccc4Cl)oc23)[C@H](O)C1 | – | inactive
C#CCOC(C(=O)OCCN(C)C)(c1ccccc1)c1ccccc1 | 14.1 µM (active) | –
Oc1ccc(Cl)cc1Cc1ccccc1 | 10 µM (active) and 14.1 µM (active) | –
C[C@H]1O[C@@H](O[C@H]2[C@@H](O)C[C@H](O[C@H]3[C@@H](O)C[C@H](O[C@H]4CC[C@@]5(C)[C@H](CC[C@@H]6[C@@H]5CC[C@]5(C)[C@@H](C7=CC(=O)OC7)CC[C@]65O)C4)O[C@@H]3C)O[C@@H]2C)C[C@H](O)[C@@H]1O | 0.708 µM (active) | –
NC(=Nc1ccccc1)Nc1ccccc1 | 31.6 µM (active) | inactive
COC(=O)Nc1nc2ccc(C(=O)c3cccs3)cc2[nH]1 | 0.708 µM (active) | inactive [Channel type: confirmation]
O=c1[nH]c2ccccc2n1CCCN1CCC(n2c(=O)[nH]c3cc(Cl)ccc32)CC1 | 25.1 µM (active) | –
COc1cc([C@@H]2c3cc4c(cc3[C@H](O)[C@H]3COC(=O)[C@H]23)OCO4)cc(OC)c1OC | 5.01 µM (active) | –
O=C1NCN(c2ccccc2)C12CCN(CC1COc3ccccc3O1)CC2 (stereo not given) | – | inactive
CN1C(=S)CN=C(c2ccccc2)c2cc(Cl)ccc21 | – | inactive
Oc1cc(Cl)ccc1Oc1ccc(Cl)cc1Cl | 7.08 µM (active) and 14.1 µM (active) | –
CCC1(C2=NCCN2)Cc2ccccc2O1 (stereo not given) | – | inactive
Clc1ccc(COC(Cn2ccnc2)c2ccc(Cl)cc2Cl)cc1 (stereo not given) | 3.55 µM (active) | –
COc1ccc(C(=O)c2c(C)n(CCN3CCOCC3)c3ccccc23)cc1 | 35.5 µM (active) | –
COc1cccc2c1C(=O)c1c(O)c3c(c(O)c1C2=O)C[C@@](O)(C(=O)CO)C[C@@H]3O[C@H]1C[C@H](N)[C@H](O)[C@H](C)O1 | 14.1 µM (active) | –
c1ccc2c(c1)Nc1ccccc1S2 | – | inactive
O=c1oc2ccccc2c(O)c1C(CC(O)c1ccc(-c2ccc(Br)cc2)cc1)c1ccccc1 (stereo not given) | – | inactive
Cn1c(CCCC(=O)O)nc2cc(N(CCCl)CCCl)ccc21 | – | inactive
CC(C)(C)CC(C)(C)c1ccc(O)cc1 | 17.8 µM (active) and 15.8 µM (active) | –
